From PubChem
This is a sample that favours compounds with a hit; in the whole collection about 5.9% have one here.
ALR H2O2 inh: inhibitors of human sulfhydryl oxidase ALR. purified ALR, DTT oxidation, H2O2 HRP-luminol luminescence. inhibition, % (test concentration not listed). 290,000 tested, 3.8% active. P55789;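 active = mean replicate inhibition above about 79%, with every replicate also reaching it, limit read from the data; inconclusive = only one of the two criteria met; inactive = mean below limit and not every replicate reaching it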
Target sequence (P55789 whole entry, looked up): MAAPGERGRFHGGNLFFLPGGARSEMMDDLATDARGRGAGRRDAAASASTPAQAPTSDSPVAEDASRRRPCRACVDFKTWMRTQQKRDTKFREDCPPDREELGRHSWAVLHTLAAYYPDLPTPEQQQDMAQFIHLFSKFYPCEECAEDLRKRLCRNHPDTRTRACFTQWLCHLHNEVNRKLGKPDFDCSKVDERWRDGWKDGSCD
rCAG RNA binder: r(CAG) repeat RNA binding; TO-PRO-1 dye displacement fluorescence; inhibition, % at 3 µM; 370,000 tested, 1.3% active;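 active = inhibition above the plate cutoff, the mean of all test compounds on that plate plus 3 SD, cut at about 35% in these data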;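 also: higher means more dye released from RNA so lower well fluorescence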
LANA-H2B inh: blocks KSHV LANA binding to histone H2A/H2B | AID 2629 | inhibition, % (test concentration not listed) | 320,000 tested, 0.6% active | Q9QR71 | cell-free LANA-H2A/H2B peptide, fluorescence polarization; in the data active = inhibition mostly above about 10%, no sharp cut-off; inactive = mostly below about 6.7%
ABHD5 PLIN5 PPI: inhibitors of human ABHD5-perilipin-5 interaction. Q00G26+Q8WTS1. Split G. princeps luciferase complementation, luminescence, 4 h. inhibition, % at 4 µM. 360,000 tested, 0.78% active;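 active = inhibition above the mean inhibition across every tested compound plus 3 SD, cut at about 22% in these data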
PRMT1 inh: blocks human protein arginine methyltransferase 1; 370,000 tested, 1.3% active; recombinant PRMT1, activity-based probe fluorescence polarization; inhibition, % at 2.79 µM; Q99873; AID 652257;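 active = inhibition above about 21% made by adding two undisclosed values, limit read from the data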
Rtt109 HAT inh: blocks Candida albicans Rtt109/Vps75 acetyltransferase activity; AID 540336; inhibition, % at 34.9 µM; purified Rtt109/Vps75, ThioGlo CoA-SH fluorescence, 4 h; 330,000 tested, 0.16% active; Q5AAJ8;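 active = inhibition of at least 50% in every replicate; inconclusive = best replicate reaches 50% inhibition but some replicates fall short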
Target sequence (Q5AAJ8 whole entry, looked up): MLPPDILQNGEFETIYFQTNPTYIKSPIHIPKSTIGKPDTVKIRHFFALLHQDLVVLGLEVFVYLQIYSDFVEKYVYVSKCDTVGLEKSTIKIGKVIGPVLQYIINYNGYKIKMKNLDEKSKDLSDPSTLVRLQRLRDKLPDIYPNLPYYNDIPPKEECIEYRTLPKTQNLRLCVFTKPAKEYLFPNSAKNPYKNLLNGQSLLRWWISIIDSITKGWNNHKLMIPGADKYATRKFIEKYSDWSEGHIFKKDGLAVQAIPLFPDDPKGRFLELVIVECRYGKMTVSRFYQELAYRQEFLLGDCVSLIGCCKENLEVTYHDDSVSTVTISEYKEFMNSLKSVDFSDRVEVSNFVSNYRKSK
Hits are given with their value; . = inactive; ? = inconclusive; / = not tested or not shown; + = active, no number; ! = not active in a repeat.

SMILES	ALR H2O2 inh	rCAG RNA binder	LANA-H2B inh	ABHD5 PLIN5 PPI	PRMT1 inh	Rtt109 HAT inh
Cc1ccc(C2C3CN(C(C)C)CC=C3C(C#N)=C(N)C2(C#N)C#N)cc1 (centres undefined)	.	.	.	.	40	.
CCCS(=O)(=O)N1CCC(C(=O)NCCCN(CC)c2cccc(C)c2)CC1	.	.	.	.	.	.
S=c1[nH]nc(Cc2ccccc2)n1Cc1ccco1	88.8	.	.	.	.	.
Cc1ncoc1C(=O)Nc1nccs1	.	.	.	.	.	.
Cc1nc(SCC(=O)c2ccccc2)c(C#N)c(-c2ccco2)c1C(=O)NCc1ccco1	/	.	.	38	.	.
CCCCCCCCN1C(=O)[C@@H](CC(=O)NCCCOCCCC)C[C@@]2(C(=O)OC)C1=C[C@H](C1CCCC1)O[C@@H]2C	/	.	/	/	.	/
O=C(CSc1nc2ccccc2s1)Nn1cnnc1	98.5	.	.	.	.	.
COc1ccc(S(=O)(=O)NCc2cccs2)cc1	.	.	.	.	.	.
COc1cccc(N2CCN(C(=O)CCNS(=O)(=O)c3ccc(F)c(F)c3)CC2)c1	/	.	.	.	.	.
CN(c1ccccc1)S(=O)(=O)c1ccc(C(=O)Nc2nnc(C3=COCCO3)o2)cc1	97.8	.	.	.	.	.
CC(C)n1nnnc1C1c2ccccc2C(=O)N1Cc1ccco1 (centres undefined)	/	.	/	.	.	/
Cc1ccccc1C(=O)N=c1c(C#N)cc2c(=O)n3cccc(C)c3nc2n1Cc1ccco1	.	/	.	/	/	/
CCOC(=O)[C@]12CCCC=C1N(CCc1ccc(OC)c(OC)c1)C(=O)[C@H](CC(=O)N1CCSCC1)C2	/	.	/	.	.	/
COc1ccc(C2CC(=O)C(c3ccccc3)=CN2Cc2ccccc2)cc1 (centres undefined)	/	.	/	/	.	/
Cc1ccccc1N1C(S)=C(C#N)C(=O)NC1c1cccs1 (centres undefined)	.	.	.	.	.	+
CC(NC(=O)/C=C/c1ccco1)c1nc2ccccc2n1Cc1c(Cl)cccc1Cl (centres undefined)	.	.	.	.	.	.
Cc1cc(=O)n(-c2ccc(O)cc2)[nH]1	98.6	.	.	.	.	.
COc1ccccc1C(=O)CSc1nccn1C	/	.	.	.	.	53.8
C[C@@H]1CNCCN1c1ccc(N2CCN(Cc3ccccc3)[C@@H](C)C2)c(C#N)c1	/	.	/	/	.	/
CCOC(=O)c1ccc(NC(=O)CSc2nccn2C)cc1	98.8	.	.	.	.	.
CC1CN(C(=O)C(C)N2CCN(c3cccc(Cl)c3)CC2)CC(C)O1 (centres undefined)	88	.	.	.	.	.
CN(C)c1ccc(-n2cc3c(=O)n(C)c(=O)n(C)c3c2)cc1	99	.	.	.	.	.
Nc1ccccc1SC1CC(=O)N(c2ccc3c(c2)OCCO3)C1=O (centres undefined)	.	.	.	.	.	.
Cc1ccccc1OC(C)C(=O)Nc1ccc(S(=O)(=O)Nc2nccs2)cc1 (centres undefined)	.	.	.	.	.	.
COc1ccc(OC)c(NC(=O)c2cnc3n(c2=O)CCS3)c1	.	.	.	.	.	.
SMILES	ALR H2O2 inh	rCAG RNA binder	LANA-H2B inh	ABHD5 PLIN5 PPI	PRMT1 inh	Rtt109 HAT inh
CCSC1(SCC)N=C(N)C2(C#N)C(c3ccccc3)NC3=C(CCC3)C12C#N (centres undefined)	95.6	.	.	.	.	.
CN(CC(=O)N1CCN(c2ccccc2)CC1)S(=O)(=O)c1cnc[nH]1	98	.	.	.	.	.
Cc1ccc(NC2CCCN(C(=O)c3cc(C(C)C)nn3C)C2)cc1C (centres undefined)	/	.	/	.	.	/
CCOc1cc(/C=N/NC(=O)CCn2nnc3ccccc32)ccc1O	100	.	.	.	.	.
CCCCCCCCCCCCCCCC[n+]1ccccc1	/	.	/	.	.	75.2!
COc1ccc(SCC(=O)c2cc(C)c(OC(=S)N(C)C)c(C)c2)cc1	91.6	.	.	.	.	.
O=C(CSc1nnc(-c2ccc(Cl)cc2)n1-c1ccccc1)Nc1ccc(Oc2ccccc2)cc1	/	.	/	/	.	/
Cc1cc(C)c(O)c(C(=O)CC2CC(=O)NC(=O)C2)c1	/	.	/	/	.	/
COC(=O)c1cc2c(c3c4cc(C#N)ccc4n(S(=O)(=O)c4ccc(C)cc4)c13)C(=O)N(C)C2	/	.	/	/	.	/
O=C(NCc1ccccc1)c1cc(C2CCCN(S(=O)(=O)c3ccccc3)C2)on1 (centres undefined)	/	.	/	.	.	/
Cn1ccnc1SCc1cn2ccccc2n1	94	.	.	.	.	.
CN1C(=O)CC(N2CCC(C(N)=O)CC2)C1=O (centres undefined)	.	.	.	.	.	.
CCCc1nc2ccc(C)cn2c1Cc1ccc(OC)cc1C	/	.	/	.	.	/
COc1cc2c(ccc3cc(OC)c(OC)c(O)c32)cc1O	99	.	.	.	.	.
Cc1ccc(C(=O)c2coc3ccc(O)cc23)cc1	.	.	.	.	.	.
O=C(O)CCCCCCCCCCP(=O)(c1ccccc1)c1ccccc1	.	.	.	.	.	.
CCOc1ccc(C(=O)CCC(=O)NNC(=O)CCN2CCN(c3ccccc3)CC2)cc1	95.1	.	.	.	.	.
COc1cccc(C(C(=O)NC2CCCC2)N2CCN(c3cc(C)ccc3C)CC2)c1OC (centres undefined)	/	.	/	.	.	/
COCCNC(=S)NN(c1ccccc1)c1ccccc1	82	.	.	.	.	.
C#CCCCN([C@@H](CC(C)C)C(=O)OC)S(=O)(=O)c1ccccc1Br	/	.	/	/	.	/
CC(C)NC(=O)CC1Nc2c3ccccc3nc(=S)n2C1=O (centres undefined)	88	.	.	.	.	.
Cc1c(OCC(F)(F)F)ccnc1CS(=O)c1nc2ccccc2[nH]1 (centres undefined)	97.1	.	.	.	28.4	.
COc1cccc(-c2nc(CS(=O)CC(=O)NC3CC3)c(C)o2)c1 (centres undefined)	99	.	.	.	.	.
Fc1ccc(-c2nc3cnccn3c2NC2CCCC2)cc1	99.3	.	.	.	.	.
NC(=O)COC(=O)CSc1ccc2ccccc2c1	99	.	.	.	.	.
SMILES	ALR H2O2 inh	rCAG RNA binder	LANA-H2B inh	ABHD5 PLIN5 PPI	PRMT1 inh	Rtt109 HAT inh
Cc1ccccc1OCC(=O)Nc1cccc(C(=O)O)c1	/	.	/	.	.	.
CC1=NN(C(N)=S)C(=O)C1N=Nc1ccc(C)cc1C (centres undefined)	94.1	.	.	/	.	/
NS(=O)(=O)c1ccc(NC(=S)NC2CCCCCC2)cc1	96	.	.	.	24	.
Cc1occc1C(=O)N1CCCC(Nc2ccc(F)c(F)c2)C1 (centres undefined)	.	.	.	.	.	.
COc1ccc2c(c1)CCCN2C(=O)C1CCCN(S(=O)(=O)c2cccc3ccccc23)C1 (centres undefined)	/	.	/	/	.	/
CCOC(=O)N1CCC(NC(=O)CS(=O)Cc2nc(-c3ccc(C)cc3)oc2C)CC1 (centres undefined)	99	.	.	.	.	.
